Most compounds without a hit are left out; they make up all but 5.7% or so of the library.
IL-1B inflam inh – blocks inflammasome-driven IL-1 beta release; AID 743279; activity change, % at 57.5 µM; 360,000 tested, 4.7% active; THP-1 LPS/ATP IL-1B secretion, AlphaLISA, 16 h; hits give low values; in the data active means activity change below about -50%; inconclusive means mostly about -30% to -49%; further: on the % scale 0 is the no-effect control and ±100 the full control effect
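Secreted IL-1B measured by AlphaLISA bead assay after 16 h compound exposure of THP-1 cells; compounds (final up to 57.5 uM) added 1 h before LPS (250 ng/mL) and ATP (1.25 mM) stimulation; lower signal means less secretion.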
ATXN viability – viability counter-screen for ATXN expression inhibitors. S2 cells (HEK-293 line with an ATXN2-luciferase reporter) viability, CellTiter-Fluor protease fluorescence, 24 h. Potency, µM (top dose mostly 56.7 µM), hits mostly cytotoxic. 400,000 tested, 0.49% active. AID 651635; further: potency means the concentration at half of the fitted maximal effect; nearly all actives have a fitted effect of over 40% in size
HepG2 tox – kills HepG2 cells in TGF-b inhibitor counter-screen; HepG2 CAGA-GFP viability, ATP luminescence, 18 h; Potency, µM (titrated, usually from 46.1 µM), for inactives: top-dose activity change, negative = cytotoxicity, hits mostly cytotoxic; 410,000 tested, 0.76% active; AID 588856; further: potency means the concentration at half of the fitted maximal effect
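CellTiter-Glo luminescence gave cytotoxicity after 18 hours at 37 degrees C. The cells were HepG2 CAGA-GFP in 1% FBS DMEM, stimulated with 500 pg/mL TGF-beta after compound addition. %Activity was normalised to no-cell wells (complete cell-killing) and DMSO (no toxicity), and curves were fitted and classified.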
TGFb SMAD3 inh – inhibitors of TGF-b signaling; HepG2 CAGA-GFP TGF-b/SMAD3 reporter, GFP fluorescence, 18 h; TGF-beta stimulated, 500 pg/mL final; Potency, µM (titrated, usually from 46.1 µM), without a hit: top-dose activity, negative = inhibition, most hits filed as inhibitors; 410,000 tested, 1.2% active; AID 588855; further: potency means the concentration at half of the fitted maximal effect; on the % scale 0 is the no-effect control and ±100 the full control effect; nearly all actives have a fitted effect of over 65% in size
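Per well, imaged GFP fluorescence of HEPG2 CAGA-GFP cells gives the signal; cells get compound, then TGF-beta (500 pg/mL final), 18 h at 37 degrees C; %Activity versus -TGF-beta and +DMSO controls.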
ATXN2 expr inh – ATXN2 expression inhibition; HEK-293 ATXN2-luciferase reporter, luminescence, 24 h; Potency, µM (titrated, usually from 57 µM), without a hit: at the top dose activity change, negative = inhibition, most hits filed as inhibitors; 360,000 tested, 0.72% active; further: potency means the concentration at half of the fitted maximal effect; on the % scale 0 is the no-effect control and ±100 the full control effect; nearly all actives have a fitted effect of over 55% in size
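ATXN2-luciferase reporter cells (luciferase flanked by upstream and downstream ATXN2 gene portions) were treated 24 h at 37 °C with compounds at up to 57 uM. SteadyGlo luminescence gave expression; GF-AFC fluorescence gave viability.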
Starred values were filed as active, the others as inactive; i = inactive; ? = inconclusive; . = no result given; ! = not confirmed by another sample; [ ] = remark or other dose. Unless noted, the call rests on the fitted dose curve; in most records, active means well fitted curve in the direction sought with a large enough effect; inconclusive means small, poorly fitted or top-dose-only effect, or another doubt; inactive means no such curve, though single readings can be large; an effect the other way counts as inactive or inconclusive.

SMILES	IL-1B inflam inh	ATXN viability	HepG2 tox	TGFb SMAD3 inh	ATXN2 expr inh
O=C(Nc1ccc(N2CCN(C(=O)c3cccs3)CC2)cc1)c1cccc(F)c1	-89*	i	-7%	-7%	-33%
CC1(C)Cc2c(sc(NC(=O)COc3ccc(Cl)cc3)c2C(N)=O)C(C)(C)N1	-16	?	4%	0%	?
O=C(CCl)Nc1ccc(N2CCCCCC2)cc1	-98*	?	-47%	?	?
CCC(C)c1ccccc1OCCn1c(CCNC(=O)C2CCCCC2)nc2ccccc21 (stereo unspecified)	.	.	-1%	7%	.
O=Cc1c(SCCO)nc2ccccn2c1=O	-4	i	3%	-3%	7%
O=C1Nc2cc(C(=O)NCCCN3CCOCC3)ccc2S/C1=C/c1cccc(Cl)c1	-4	i	-38%	-4%	.
COc1ccc(NC(=O)c2ccccn2)cc1S(=O)(=O)N1CCOCC1	-15	i	-1%	-12%	-3%
Cc1nc(C)c(CC(=O)N2CCOc3ccc(CN4CCOCC4)cc3C2)s1	.	i	.	.	.
Cc1cc(NC(=O)CCC(=O)N(c2ccccc2)C2(C(=O)NC3CCCCC3)CCCC2)no1	-61*	i	-1%	-13%	-18%
Cc1ncc(CN2CCCC(C(=O)Nc3ccc(-c4cccc(F)c4)cc3)C2)cn1 (stereo unspecified)	-87*	i	-29%	0%	?
O=C(/C=C/c1ccncc1)c1ccc(NC(=O)c2ccccc2F)cc1	-104*	?	5µM*	13µM*	-14%
O=C(Cn1cncn1)N1CCOc2ccc(CN3CCN(c4ccccc4)CC3)cc2C1	.	i	.	.	.
COc1ccc(Br)cc1CNC(=O)c1cc(=O)[nH]c2ccc(S(=O)(=O)N3CCCCC3)cc12	.	.	-16%	-15%	.
CCc1nn2c(=O)cc(COC(=O)c3ccccc3NC(=O)C3CCCCC3)nc2s1	.	.	4%	12%	.
O=C(N/N=C/c1ccccn1)c1cc(-c2ccccc2)nc2ccccc12	0	?	-22%	10µM*	.
CC1(C)SC(=S)N(/N=C/c2ccccc2)C1N(O)C(=O)Nc1ccc([N+](=O)[O-])cc1 (stereo unspecified)	?	i	11µM*	?	-27%
CCN(Cc1ccccc1)C(=O)c1cc(-c2ccccc2)n[nH]1	.	i	-33%	-2%	33%
Cc1csc2nc(CSc3ccc(Cl)cc3)cn12	-91*	?	-18%	-16%	61%
COCO[C@H]([C@@H](C)C=C(Br)Br)[C@@H](C)COCc1ccc(OC)cc1	.	.	-7%	?	.
O=C(CN1C(=O)c2ccccc2S1(=O)=O)c1ccc(Cl)cc1Cl	-13	i	-7%	-5%	2µM*
COc1ccc(CNCC(O)(c2ccc(Cl)cc2)c2ccc(Cl)cc2)cc1OC	?	?	22µM*	?	?
COc1ccc(Cn2c(C(=O)O)c(CNCCc3cccs3)c3ccc(C)cc32)cc1	.	32µM*	-32%	-27%	?
COc1ccc(NC(=O)CN2CCN(C(=O)N3CCOCC3)CC2)cc1	-13	i	3.5µM*	0%	-4%
CCCCn1cnc2c(SCc3ccccc3Cl)nc(N)nc21	-87*	?	-32%	-5%	-25%
CN1CCN(CCOc2cc(OC3CCOCC3)c3c(Nc4c(Cl)ccc5c4OCO5)ncnc3c2)CC1	.	.	.	.	7%
SMILES	IL-1B inflam inh	ATXN viability	HepG2 tox	TGFb SMAD3 inh	ATXN2 expr inh
O=C(CN(CCc1c[nH]c2ccccc12)S(=O)(=O)c1ccccc1)N1CCCCCC1	.	.	-12%	-8%	.
CC(=NNC(=S)Nc1cccc(Cl)c1)c1ccccn1	-88*	?	-48%	?	?
O=C(Cc1cccc(C(F)(F)F)c1)NCc1ccc(Cl)cc1Cl	-66*	i	-6%	-20%	-1%
CCCCCCCCNC(C)C(O)c1ccc(SC(C)C)cc1 (stereo unspecified)	-86*	?	-102%	?	25µM*!
CCN(CC)CCC(c1ccc(OC)cc1)c1c(OC)cc(OC)c2c(C)cc(=O)oc12 (stereo unspecified)	.	.	18µM*	?	.
Cc1ccc2oc3c(c(=O)c2c1)C(c1cccc(O)c1)N(CCCN1CCOCC1)C3=O (stereo unspecified)	.	i	-20%	-4%	-1%
Cc1ccc(NC(=O)CSCC(=O)Nc2ccc(N3CCOCC3)cc2N2CCOCC2)cc1	26	i	6%	0%	1%
Cc1c(Cl)cccc1-c1ccc(/C=C(\C#N)c2nc3ccccc3[nH]2)o1	.	.	7.9µM*	6.3µM*	8%
CCc1ccc(NC(=O)CSc2nc3c([nH]c4ccccc43)c(=O)n2C)cc1	.	.	-3%	-8%	.
COc1ccc(N2CCN(C(=S)Nc3ccc(C)cc3C)CC2)cc1	?	i	6.3µM*	-15%	-21%
CC1CCN(c2cc(N)c(Cl)cc2[N+](=O)[O-])CC1	-78*	?	-17%	-6%	6%
COc1cc2c(c(OC)c1)C(c1cccc(F)c1F)CC(=O)N2 (stereo unspecified)	.	i	2%	-3%	2%
CC(C)C[C@H]1CN([C@@H](Cc2ccccc2)CN2CCC[C@@H]2CN2C(=O)C(=O)NC[C@@H]2Cc2ccc(O)cc2)C(=O)C(=O)N1CC1CCCCCC1	-17	?	-9%	?	9%
CC(C)OCCCn1c(=O)c2ccccc2n2c(-c3ccccc3)nnc12	.	i	3%	2%	3%
O=C1/C(=C\c2ccncc2)CCc2ccccc21	-98*	?	-68%	?	0%
O=C(NCc1ccco1)c1ccc2c(c1)N(Cc1ccccc1)CCS2	?	i	-5%	1%	.
O=C(NCCn1cc(SCc2ccc(F)cc2)c2ccccc21)c1cccs1	.	?	-22%	11µM*	?
O=C(CCCCCCC(=O)Nc1cccnc1)NO	.	.	.	.	348%
CCOC(=O)/C=C/C(=O)Nc1ccc(Oc2ccccc2)cc1	-73*	?	-37%	?	?

From PubChem
